Here are results for seven molecules from PubChem BioAssay (NCI).

The panel holds about 83,000 compounds, 20% with a hit somewhere; the sample as a whole holds those more often.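 Activity criterion: percent growth below 10, measured after cells in 96-well plates were exposed to a single compound concentration for 48 hours.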 A number with no mark means an inactive call. The source made the active and inactive calls.

Some test systems named below: HCT-15 colon; HT29 colon; SNB-75 CNS; SNB-19 CNS; U251 CNS; PC-3 prostate; SK-MEL-5 melanoma; UACC-62 melanoma; LOX IMVI melanoma; SK-MEL-28 melanoma; SK-MEL-2 melanoma; EKVX NSCLC; SN12C renal; UO-31 renal; TK-10 renal; ACHN renal; CAKI-1 renal; A498 renal; CCRF-CEM leukemia; MOLT-4 leukemia.
Common to all, as to experiment: NCI-60 one-dose screen, 48 h (100 = growth as untreated, 0 = no growth, -100 = all killed)
Holding throughout (settings): 10 µM unless noted

In the case of `Cc1c(C2=CCCCC2)c2ccccn2c1C(=O)c1cccc(S(=O)(=O)N2CCOCC2)c1`, the growth with HCT-15 colon was 83.9%; in the assay on HT29 colon it was 59.5%; in the assay with SNB-75 CNS it was 57.8%; in the assay with SNB-19 CNS, 101%; in the assay with U251 CNS it was 91.4%; in the assay on PC-3 prostate, 71.1%. The growth in the assay on SK-MEL-5 melanoma is 104%; with UACC-62 melanoma it was 77.7%; in the assay on LOX IMVI melanoma it was 89.1%; in the assay with SK-MEL-28 melanoma it was 101%; in the assay with SK-MEL-2 melanoma, 91.8%; with EKVX NSCLC it was 68.7%. For the same molecule, the growth with SN12C renal was 99.8%; in the assay on UO-31 renal it was 56.8%; with TK-10 renal, 71.5%; in the assay with ACHN renal, 93.4%; in the assay on CAKI-1 renal it was 59.6%; in the assay on A498 renal it was 116%. Further, the growth was 81.5% in the assay on CCRF-CEM leukemia and 82.6% in the assay with MOLT-4 leukemia.
Regarding `COc1ccc(-c2nc(N=Nc3c(O)[nH]c4ccccc34)nc(N3CCOCC3)c2C#N)cc1`, the growth was 69.9% in the assay on HCT-15 colon; 49.2% in the assay with HT29 colon; 44% in the assay with SNB-75 CNS; 72.6% in the assay with SNB-19 CNS; 37.8% with U251 CNS; 72.7% with PC-3 prostate. Moreover, the growth is 57.5% in the assay on SK-MEL-5 melanoma; 50.3% with UACC-62 melanoma; 66.8% in the assay with LOX IMVI melanoma; 72.2% in the assay with SK-MEL-28 melanoma; 77.9% with SK-MEL-2 melanoma; 74.5% with EKVX NSCLC. For the same molecule, the growth in the assay on SN12C renal is 73.3%; with UO-31 renal it was 84.8%; with TK-10 renal it was 71.5%; with ACHN renal, 25%; in the assay with CAKI-1 renal, 43.3%; in the assay on A498 renal, 67.4%. For the same molecule, the growth was 75.5% in the assay on CCRF-CEM leukemia and 80.8% with MOLT-4 leukemia.
On to `CS(=O)(=O)c1ccc(-c2cc3c(oc2=O)-c2ccccc2OC3O)cc1` (centres undefined), for which the growth with HCT-15 colon is 94.4%; with HT29 colon it was 105%; in the assay with SNB-75 CNS, 84.6%; in the assay with SNB-19 CNS, 89%; in the assay with U251 CNS it was 97.7%; with PC-3 prostate, 89.8%. Moreover, the growth with SK-MEL-5 melanoma was 101%; in the assay with UACC-62 melanoma, 92.2%; with LOX IMVI melanoma it was 98%; in the assay on SK-MEL-28 melanoma, 101%; with SK-MEL-2 melanoma, 99.2%; with EKVX NSCLC, 98.4%. Further, the growth in the assay on SN12C renal is 104%; in the assay on UO-31 renal, 74%; in the assay on TK-10 renal it was 99.9%; with ACHN renal, 98.6%; with CAKI-1 renal, 75.4%; in the assay on A498 renal it was 87.7%. The figures for the growth in the assay with CCRF-CEM leukemia and with MOLT-4 leukemia were 58.9% and 86.3%, respectively.
Take `Cc1ccc(C2CC(c3cccc(Nc4ccncc4)c3)=NN2c2ccccc2)cc1` (centres undefined): the growth in the assay with HCT-15 colon is -82.6% (active); with HT29 colon, -42% (active); in the assay with SNB-75 CNS, -95.6% (active); in the assay with SNB-19 CNS, -76.8% (active); with U251 CNS, -54.1% (active); in the assay with PC-3 prostate it was -66.7% (active). The growth is -94.1% (active) with SK-MEL-5 melanoma; -94.9% (active) in the assay on UACC-62 melanoma; -100% (active) in the assay with LOX IMVI melanoma; -98.9% (active) in the assay with SK-MEL-28 melanoma; -64.6% (active) in the assay with SK-MEL-2 melanoma; -51.9% (active) in the assay with EKVX NSCLC. For the same molecule, the growth is -93.1% (active) in the assay with SN12C renal; -100% (active) in the assay on UO-31 renal; -83.6% (active) in the assay on TK-10 renal; -99.8% (active) in the assay with ACHN renal; -94.6% (active) in the assay on CAKI-1 renal; 30.7% in the assay on A498 renal. The figures for the growth in the assay on CCRF-CEM leukemia and with MOLT-4 leukemia were -24.5% (active) and -26.8% (active), respectively.
`S=c1[nH]cccc1-c1nnc2n1Nc1nc3ccc(Cl)cc3cc1CS2`: the growth was 96.9% in the assay on HCT-15 colon; 110% in the assay with HT29 colon; 91.4% in the assay with SNB-75 CNS; 96.8% in the assay on SNB-19 CNS; 105% in the assay on U251 CNS; 97.7% in the assay with PC-3 prostate. Moreover, the growth was 98% in the assay on SK-MEL-5 melanoma; 87.3% in the assay with UACC-62 melanoma; 98% with LOX IMVI melanoma; 104% in the assay with SK-MEL-28 melanoma; 96.1% in the assay with SK-MEL-2 melanoma; 93.1% in the assay on EKVX NSCLC. Moreover, the growth in the assay on SN12C renal was 102%; in the assay on UO-31 renal it was 79.6%; with TK-10 renal it was 111%; in the assay on ACHN renal it was 101%; with CAKI-1 renal, 81.8%; in the assay with A498 renal, 107%. The growth in the assay on CCRF-CEM leukemia was 100%; in the assay with MOLT-4 leukemia, 92.3%.
Turning to `Cn1c2c(Cl)c(Cl)ccc2c2cc(N)[nH]c(=O)c21`, the growth in the assay on HCT-15 colon is 97.1%; in the assay on HT29 colon, 92.8%; with SNB-75 CNS, 77.7%; in the assay on SNB-19 CNS, 98.4%; in the assay with U251 CNS, 93.8%; in the assay with PC-3 prostate, 64.6%. For the same molecule, the growth in the assay with SK-MEL-5 melanoma is 81.7%; with UACC-62 melanoma, 87.2%; with LOX IMVI melanoma it was 76.1%; in the assay on SK-MEL-28 melanoma, 103%; with SK-MEL-2 melanoma it was 116%; in the assay with EKVX NSCLC, 59.9%. Further, the growth in the assay on SN12C renal is 92%; with UO-31 renal it was 54.4%; with TK-10 renal it was 120%; in the assay on ACHN renal, 82.6%; in the assay with CAKI-1 renal, -23.4% (active); in the assay on A498 renal it was 56.5%. In addition, the growth with CCRF-CEM leukemia is 81.3%.
Take `Cc1ccccc1-c1cc(Cc2ccc(F)cc2)c(=O)[nH]n1`: the growth in the assay on HCT-15 colon was 110%; in the assay with HT29 colon, 117%; in the assay with SNB-75 CNS it was 101%; in the assay with SNB-19 CNS, 88.2%; in the assay on U251 CNS, 106%; in the assay with PC-3 prostate, 116%. Besides, the growth with SK-MEL-5 melanoma is 98.3%; in the assay with UACC-62 melanoma, 99.6%; in the assay on LOX IMVI melanoma, 98.9%; in the assay with SK-MEL-28 melanoma it was 118%; in the assay on SK-MEL-2 melanoma, 122%; in the assay on EKVX NSCLC, 81.8%. For the same molecule, the growth with SN12C renal is 148%; with UO-31 renal, 70.5%; with TK-10 renal it was 122%; in the assay with ACHN renal, 105%; with CAKI-1 renal it was 54.4%; with A498 renal it was 117%. The growth is -50.9% (active) in the assay with CCRF-CEM leukemia and 58.1% with MOLT-4 leukemia.
